According to PubChem BioAssay (Tox21):
Records with an inconclusive call do not appear. Entries that show only a call come without a potency. Calls of active or inactive are those of the source. Unless noted, the call rests on the fitted dose curve; in most records, active means well fitted curve in the direction sought with a large enough effect in the repeat runs; inconclusive means weak or mixed curves; inactive means no such curve, though single readings can be large; an effect the other way counts as inactive or inconclusive.

Columns and labels:
[1] = qHTS assay to identify small molecule antagonists of the estrogen related receptor (ERR) signaling pathway - cell viability counter screen (AID 1224818); further: series mostly up to about 46 µM
How it was run: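 ERR cells, 2,000 per well, compound added after 6 h and incubated 17.5 h at 37 C. Viability read by CellTiter-Fluor fluorescence after a further 30 min at 37 C.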

[2] = qHTS assay to identify small molecule antagonists of the estrogen related receptor (ERR) signaling pathway (AID 1224819; further: nearly all actives have a fitted effect of over 50% in size; further: potency means the concentration at half of the fitted maximal effect)
How it was run: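 ERR reporter cell line (NTP) plated at 2,000 cells/well, settled 6 h at 37C/5% CO2, then exposed to LOPAC compounds for 18 h at 37C. One-Glo luciferase luminescence read after 30 min at room temperature.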

[3] = qHTS assay to identify small molecule agonists of the estrogen related receptor (ERR) signaling pathway (AID 1224820); further: potency means the concentration at half of the fitted maximal effect
How it was run: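 Quantitative HTS of the LOPAC library used NTP ERR reporter cells treated 18 h at 37 C. Signal is luminescence after One-Glo addition and a 30 min room-temperature incubation.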

[4] = test system: estrogen-related receptor alpha (ERRalpha) with PGC-1alpha coactivator, human; assay: qHTS assay to identify small molecule antagonists of the estrogen related receptor signaling pathway with the pleiotropic PPARgamma coactivator (PGC) (AID 1224821; calls by dose curve; further: nearly all actives have a fitted effect of over 50% in size; further: potency means the concentration at half of the fitted maximal effect)
How it was run: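 Quantitative HTS for antagonism: PGC/ERR cells received compounds after 6 h attachment and were incubated 18 h at 37 C, with luminescence (One-Glo) as the endpoint.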

[5] = qHTS assay to identify small molecule antagonists of the estrogen related receptor signaling pathway with the pleiotropic PPARgamma coactivator (PGC) cell viability counter screen (AID 1224822; further: potency means the concentration at half of the fitted maximal effect)
How it was run: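 PGC/ERR cells rested 6 h, then compound-treated 17.5 h at 37 C. CellTiter-Fluor added for 30 min at 37 C, viability measured by fluorescence intensity.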

[6] = qHTS assay to identify small molecule agonists of the estrogen related receptor signaling pathway with the pleiotropic PPARgamma coactivator (PGC) (AID 1224823); further: potency means the concentration at half of the fitted maximal effect
How it was run: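 Cell-based luciferase assay in the NTP-supplied PGC/ERR line, 2,000 cells/well; 18 h compound exposure at 37 C, luminescence after One-Glo.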

Row | Structure (SMILES) | Potency [1] | Potency [2] | Potency [3] | Potency [4] | Potency [5] | Potency [6]
1 | N#Cc1cc([N+](=O)[O-])c2sc(C(N)=O)[n+]([O-])c2c1 | inactive | inactive | inactive | inactive | inactive | inactive
2 | CCN(CC)CCn1c(=O)c(Cc2ccc(OC)cc2)nc2ccccc21 | inactive | inactive | inactive | inactive | inactive | inactive
3 | CSC(N)=NCCC[C@H](N)C(=O)O | inactive | inactive | inactive | inactive | inactive | inactive
4 | COC(=O)C(N)Cc1ccc(Cl)cc1 (centres undefined) | inactive | inactive | inactive | inactive | inactive | inactive
5 | CC1CNCCN1S(=O)(=O)c1cccc2cnccc12 (centres undefined) | inactive | inactive | inactive | inactive | inactive | inactive
6 | O=C(O)c1cc(=O)c2c(Cl)cc(Cl)cc2[nH]1 | inactive | inactive | inactive | inactive | inactive | inactive
7 | Cc1ccc(O)c(N=Nc2ccccc2)n1 | inactive | inactive | 8.41 µM (active) | inactive | 5.52 µM (active) | inactive
8 | CCC(=O)N1CCN(C(=O)c2ccccc2)CC1 | inactive | inactive | inactive | inactive | inactive | inactive
9 | CCCn1c(=O)c2c(ncn2C)n(CCC)c1=O | inactive | inactive | inactive | inactive | inactive | inactive
10 | CC(C)Cn1c(=O)n(C)c(=O)c2[nH]cnc21 | inactive | inactive | inactive | inactive | inactive | inactive
11 | CCCCCCCCCCCCCCCCCCOC[C@H](COP(=O)([O-])OCC[N+](C)(C)C)OC | inactive | inactive | inactive | inactive | inactive | inactive
12 | CC(C)C[C@H](NC(=O)[C@H](O)[C@H](N)Cc1ccccc1)C(=O)O | inactive | inactive | inactive | inactive | inactive | inactive
13 | O=C1/C(=C/c2ccsc2)CC/C1=C\c1cccs1 | inactive | inactive | 24.6 µM (active) | inactive | inactive | 21.1 µM (active)
14 | O=C1Cc2c([nH]c3ccc(Br)cc23)-c2ccccc2N1 | inactive | inactive | 2.98 µM (active) | inactive | inactive | 1.23 µM (active)
15 | NC(=O)C(=O)O | inactive | inactive | inactive | inactive | inactive | inactive
16 | CC(C)C[C@H](NC(=O)C1OC1C(=O)O)C(=O)NCCCCN=C(N)N (some centres undefined) | inactive | inactive | inactive | inactive | inactive | inactive
17 | COc1ccc2c(c1)CCC1C2CC[C@@]2(C)C1CC[C@@H]2NCCCCCCN1C(=O)C=CC1=O (some centres undefined) | inactive | inactive | inactive | inactive | inactive | inactive
18 | CNCCC(Oc1ccccc1C)c1ccccc1 (centres undefined) | inactive | inactive | inactive | inactive | inactive | inactive
19 | CN1CC(O)C(O)C(O)C1CO (centres undefined) | inactive | inactive | inactive | inactive | inactive | inactive
20 | OCC1NCC(O)C(O)C1O (centres undefined) | inactive | inactive | inactive | inactive | inactive | inactive
21 | CC(C)NC[C@H](O)c1ccc(O)c(O)c1 | inactive | inactive | inactive | inactive | inactive | inactive
22 | CCCCCCCCCCCCCCCCCCN(CCCCCCCCCCCCCCCCCC)CCCN(CCO)CCO | inactive | inactive | inactive | inactive | inactive | inactive

Row | Structure (SMILES) | Potency [1] | Potency [2] | Potency [3] | Potency [4] | Potency [5] | Potency [6]
23 | O=C(O)C1CCCNC1 (centres undefined) | inactive | inactive | inactive | inactive | inactive | inactive
24 | Cn1c(=O)c2[nH]c(-c3ccccc3)nc2n(C)c1=O | inactive | inactive | inactive | inactive | inactive | inactive
25 | NCCCNCCCCNCCCN | inactive | inactive | inactive | inactive | inactive | inactive
26 | COc1ccc(-c2ccc(N)[n+](CCCC(=O)O)n2)cc1 | inactive | inactive | inactive | inactive | inactive | inactive
27 | CCCCOc1cc(CC2CNC(=O)N2)ccc1OC (centres undefined) | inactive | inactive | inactive | inactive | inactive | inactive
28 | C=CCn1c(=O)c2c(nc(-c3ccc(S(=O)(=O)O)cc3)n2C)n(C)c1=O | inactive | inactive | inactive | inactive | inactive | inactive
29 | Cn1cc(C(=O)OCC2CCN(CCNS(C)(=O)=O)CC2)c2ccccc21 | inactive | inactive | inactive | inactive | inactive | inactive
30 | COC(=O)C1=CO[C@@H](O)[C@@H]2C(CO)=CC[C@H]12 | inactive | inactive | inactive | inactive | inactive | inactive
31 | Cc1cc2c(cc1Cl)N(C(=O)Nc1ccnc3ccccc13)CC2 | inactive | inactive | inactive | inactive | inactive | inactive
32 | CC(N)(C(=O)O)c1ccc(C(=O)O)cc1 (centres undefined) | inactive | inactive | inactive | inactive | inactive | inactive
33 | Cc1cccc(/C=C/c2ccccc2)n1 | inactive | inactive | 13.3 µM (active) | inactive | inactive | 13.9 µM (active)
34 | NCCNS(=O)(=O)c1cccc2c(Cl)cccc12 | inactive | inactive | inactive | inactive | inactive | inactive
35 | O=C(O)C1CCNCC1 | inactive | inactive | inactive | inactive | inactive | inactive
36 | Brc1c(Br)c(Br)c2n[nH]nc2c1Br | inactive | 22 µM (active) | inactive | 21.1 µM (active) | inactive | inactive
37 | NC(=O)c1ccc2[nH]ccc2c1 | inactive | inactive | inactive | inactive | inactive | inactive
38 | Fc1cccc(/C=N/N=C/c2cccc(F)c2)c1 | inactive | inactive | 15.5 µM (active) | inactive | inactive | 12.3 µM (active)
39 | CCCCCCC(=O)OC1CC(C)(C)NC(C)(C)C1 | inactive | inactive | inactive | inactive | inactive | inactive
40 | Nc1ncnc2c1ncn2[C@@H]1O[C@H](COP(=O)(O)OP(=O)(O)OP(=O)(O)OP(=O)(O)OC[C@@H]2O[C@H](n3cnc4c(N)ncnc43)[C@@H](O)C2O)C(O)[C@H]1O (some centres undefined) | inactive | inactive | inactive | inactive | inactive | 15 µM (active)
41 | CCN(CC)CCOC(=O)c1cc(Cl)c(N)cc1OC | inactive | inactive | inactive | inactive | inactive | inactive
42 | NS(=O)(=O)c1cccc2c1c([N+](=O)[O-])cc1nc(O)c(O)nc12 | inactive | inactive | inactive | inactive | inactive | inactive
43 | S=c1[nH]c(-c2ccccc2)cn1-c1ccccc1 | inactive | inactive | inactive | inactive | inactive | inactive
44 | NC(=O)c1cccc(N)c1 | inactive | inactive | inactive | inactive | inactive | inactive

Row | Structure (SMILES) | Potency [1] | Potency [2] | Potency [3] | Potency [4] | Potency [5] | Potency [6]
45 | CCCCCCCCCCCCCCCC(=O)OC(CC(=O)O)C[N+](C)(C)C (centres undefined) | inactive | inactive | inactive | inactive | inactive | inactive
46 | C=C(C)C1CC=C(C(=O)O)CC1 (centres undefined) | inactive | inactive | inactive | inactive | inactive | inactive
47 | CCC(NC(C)C)C(O)c1ccc(O)c(O)c1 (centres undefined) | inactive | inactive | inactive | inactive | inactive | inactive
48 | CCCCCCCCCCCCCCCCCC(=O)OC(CC(=O)O)C[N+](C)(C)C (centres undefined) | inactive | inactive | inactive | inactive | inactive | inactive
49 | CCCN(CCc1ccccc1)C1CCc2c(O)cccc2C1 (centres undefined) | inactive | inactive | inactive | inactive | inactive | inactive
50 | CCCCCCCCCC(=O)NC(CN1CCOCC1)[C@H](O)c1ccccc1 (some centres undefined) | inactive | 17.4 µM (active) | inactive | inactive | inactive | inactive
51 | CN1CCN(c2nc3cc(C(F)(F)F)ccc3n3cccc23)CC1 | inactive | inactive | inactive | inactive | inactive | inactive
52 | CC(=O)O[C@H]1C[C@@H]2CC[C@@H]3[C@H](CC[C@@]4(C)[C@H]3C[C@H]([N+]3(C)CCCCC3)[C@@H]4OC(C)=O)[C@@]2(C)C[C@@H]1[N+]1(C)CCCCC1 | inactive | inactive | inactive | inactive | inactive | inactive
53 | NC(=O)CNCCC(c1ccccc1)c1ccccc1 | inactive | inactive | inactive | inactive | inactive | inactive
54 | C[C@@H]1C(=O)NC2=Nc3cccc(Cl)c3CN21 | inactive | inactive | inactive | inactive | inactive | inactive
55 | O=C1OC(=O)C2C3CCC(O3)C12 (centres undefined) | inactive | inactive | inactive | inactive | inactive | inactive
56 | CC[C@H](C)C(=O)O[C@H]1CCC=C2C=C[C@H](C)[C@H](CC[C@@H]3C[C@@H](O)CC(=O)O3)[C@H]21 | inactive | inactive | 3.48 µM (active) | inactive | inactive | inactive
57 | CCCCS(=N)(=O)CCC(N)C(=O)O (centres undefined) | inactive | inactive | inactive | inactive | inactive | inactive
58 | [Li+] | inactive | inactive | inactive | inactive | inactive | inactive
59 | CCC(CO)Nc1nc(NCc2ccccc2)c2ncn(C(C)C)c2n1 (centres undefined) | inactive | inactive | inactive | inactive | inactive | inactive
60 | O=C(O)C1=CCCNC1 | inactive | inactive | inactive | inactive | inactive | inactive
61 | CNC(=O)[C@H]1O[C@@H](n2cnc3c(NCc4ccc(N)cc4)ncnc32)[C@H](O)C1O (some centres undefined) | inactive | inactive | inactive | inactive | inactive | inactive
62 | O=C(O)/C(=C/c1c(C(=O)O)[nH]c2cc(Cl)cc(Cl)c12)c1ccccc1 | inactive | inactive | inactive | inactive | inactive | inactive
63 | Nc1ncnc2n[nH]c(Nc3ccc(F)cc3)c12 | inactive | inactive | inactive | inactive | inactive | 22.8 µM (active)
64 | Cc1cccc(-c2[nH]ncc2-c2ccc3ncccc3n2)n1 | inactive | 1.23 µM (active) | inactive | 1.44 µM (active) | inactive | inactive
